This passage reports enhancement results from PubChem BioAssay AID493056 (National Center for Advancing Translational Sciences (NCATS), 2011).

Screen size: about 360,000 compounds; about 2,400 (0.67%) were called active. The entries come from a sample that favours actives as a whole. A number with no mark means an inactive call. No stated cut-off is given here; in the data, active means enhancement above about 30%; inactive means the rest.

Chain of Thyrotropin-releasing hormone receptor (Homo sapiens) (P34981 whole entry, looked up): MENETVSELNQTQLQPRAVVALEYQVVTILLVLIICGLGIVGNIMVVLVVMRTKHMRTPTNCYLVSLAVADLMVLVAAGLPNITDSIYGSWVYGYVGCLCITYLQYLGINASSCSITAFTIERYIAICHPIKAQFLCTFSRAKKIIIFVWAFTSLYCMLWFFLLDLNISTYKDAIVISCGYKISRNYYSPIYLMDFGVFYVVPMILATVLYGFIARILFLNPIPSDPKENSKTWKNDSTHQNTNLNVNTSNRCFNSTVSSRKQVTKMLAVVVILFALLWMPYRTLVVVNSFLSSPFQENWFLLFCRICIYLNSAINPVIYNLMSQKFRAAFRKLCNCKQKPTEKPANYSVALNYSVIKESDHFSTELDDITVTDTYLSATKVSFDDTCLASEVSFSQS

The assay addresses Thyrotropin-releasing hormone receptor (Homo sapiens) (UniProt P34981). The experiment in a line: qHTS for Small Molecule Agonists and Allosteric Enhancers of Human TRH Receptor: Primary Screen for Enhancers. Further: 0% is about no effect. The conditions noted are these: TRHR cells, fluo-8 calcium fluorescence, EC20 TRH enhancement; at 2 µM; stronger effect = higher value. In short, it runs like this:
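TRHR-expressing cells loaded with fluo-8 calcium dye were read kinetically (ex 480/em 530) during compound addition, then stimulated with an EC20 of TRH (10 nM final). Enhancement of the Gq-mediated intracellular calcium response was scored.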
On the technique in general: Quantitative high-throughput screening tests each substance at several concentrations.
For the compound `Cc1ccc(NC(=O)CSc2nc3c([nH]c4ccccc43)c(=O)n2-c2ccccc2)c(C)c1`, the enhancement was 39.6% (active).

As for `O=C(Nc1nnc(C2CC(=O)N(c3ccc(Cl)cc3)C2)s1)c1ccco1` (centres undefined), the enhancement was -3.65%.

As to `O=C(c1ccccn1)c1ncc(C(F)(F)F)cc1Cl`, the enhancement was 1.39%.

On to `CCn1c(SCC(=O)Nc2nccs2)nnc1-c1ccco1`, for which the enhancement is 38% (active).

As to `Cc1ccc(NC(=O)c2cn3c4c(ccc(Cl)c4c2=O)OC(C)C3)cc1C` (centres undefined), the enhancement was 6.65%.

For the compound `COc1ccc(Cl)cc1NC(=O)CN(C)Cc1ccc(OC)c(OC)c1`, the enhancement is 56.6% (active).

As to `C/C(=N\NC(=O)Cc1ccccc1[N+](=O)[O-])c1cccnc1`, the enhancement is 2.77%.

With `CCCNc1ncnc2c1c(-c1ccccc1)cn2-c1ccc(OCC)cc1`, the enhancement is -5.52%.

With `CCCCNC(=O)C1CCCN(c2nnc(C)c3c(C)n(-c4ccc(Cl)cc4)nc23)C1` (centres undefined), the enhancement is -2.23%.

Take `O=C1COc2ccc(C(=O)COC(=O)c3cccnc3Cl)cc2N1`: the enhancement is -8.83%.

On to `CCC(CC)c1nnc(NC(=O)c2nn(C)c(=O)c3ccccc23)s1`, for which the enhancement was 6.49%.

As for `CCN(CC)c1ccc(C2C(C(N)=O)=C(C)Nc3nc(SCc4ccccc4)nn32)cc1` (centres undefined), the enhancement is 3.72%.

Regarding `CN(C(=O)CSc1nnc(Nc2ccccc2)s1)C1CCS(=O)(=O)C1` (centres undefined), the enhancement is 51.4% (active).

For the compound `CC(C)(C)OC(=O)N1CCC(c2c(C(=O)N3CCN(c4cccc(Cl)c4)CC3)cnn2-c2cccc(Cl)c2)CC1`, the enhancement is -12.3%.

For `COc1ccc(CCNC(=O)C2CCCN(Cc3nc(-c4cccc(Cl)c4)oc3C)C2)cc1OC` (centres undefined), the enhancement is -8.38%.

As to `Nc1ncc(S(=O)(=O)Nc2ccc(OC(F)(F)F)cc2)cn1`, the enhancement was -5.87%.

Regarding `COc1ccc(OC)c(NC(=O)CN(Cc2ccc(Cl)cc2)S(C)(=O)=O)c1`, the enhancement was -0.638%.

With `CC(CCc1ccccc1)NC(=O)c1cnc(Cl)c(Cl)c1` (centres undefined), the enhancement is -11.8%.

Take `COc1cccc(C(=O)NC2CCN(C#N)CC2)c1`: the enhancement was -0.807%.

Regarding `COc1cc(C(=O)N(Cc2ccc(C(C)C)cc2)C2CCS(=O)(=O)C2)cc(OC)c1OC` (centres undefined), the enhancement was -5.35%.

As for `CN(C(=O)CSc1nnc(NC(=O)Nc2ccccc2)s1)c1ccccc1`, the enhancement is -6.25%.

In the case of `COc1ccc(/C=C/CN2CCCC(C(=O)c3cc(F)ccc3F)C2)cc1` (centres undefined), the enhancement was 31.8% (active).

For `O=C1N=C(N2CCOCC2)S/C1=C\C=C/c1ccccc1`, the enhancement is -2.61%.

Regarding `CC(=O)N1CCCc2cc(S(=O)(=O)N3CCC(C(=O)NCc4ccc(C)cc4)CC3)ccc21`, the enhancement is 4%.
